The values that follow come from PubChem BioAssay AID2314 (National Center for Advancing Translational Sciences (NCATS), 2010).

Values joined by “and” are separate entries in the source; they are usually repeats but may differ in a detail not shown here. Equal values may be shown once. About 37,000 (12%) of roughly 300,000 compounds were called active. Rule as the data show it: active = max response mostly above about 13% (no sharp cut-off); inactive = mostly below about 14%. Many of the other results were omitted from the sample, so actives are more common in it than they were.

The nature of the assay: Cycloheximide Counterscreen for Small Molecule Inhibitors of Shiga Toxin. Also: read at 38.3 µM for the half of the compounds with a filed dose; 0% is about no effect. As to conditions: cell reporter, cycloheximide protein synthesis inhibition counterscreen; hits give high values. A general note: Counterscreens check selectivity or assay interference.
Regarding `COc1ccc(-n2nnnc2SCC(=O)c2ccc(OC)c(OC)c2)cc1`, the max response was -0.506% (inactive).

On to `COc1ccc(NC(=O)CNC(=O)Cc2ccccc2)cc1OC`, for which the max response was -3.3% (inactive).

As to `CCN(C(=O)c1cc([N+](=O)[O-])ccc1NCc1cccnc1)c1ccccc1`, the max response is -3.46% (inactive).

For the compound `COc1ccc(-c2[nH]nc(-c3ccccc3)c2-c2nc3ccccc3[nH]2)cc1`, the max response is -1.76% (inactive).

Take `O=C(Nc1ccc(Cl)c(Cl)c1)c1ccccc1NC(=O)C1CC=CCC1C(=O)O` (stereo not given): the max response is 38.2% (active).

As for `N=C1/C(=C/c2cccn2-c2cccc([N+](=O)[O-])c2)C(=O)N=C2SC=CN12`, the max response is -2.19% (inactive).

On to `Fc1ccc(COc2cccc(-c3n[nH]c(=S)o3)c2)cc1`, for which the max response is 5.34% (inactive).

Regarding `Cc1ccc(C(=O)O/N=C(\N)c2ccccn2)cc1Cl`, the max response is 13.6% (inactive).

`CN(NS(=O)(=O)c1cccs1)c1ncc(C(F)(F)F)cc1Cl`: the max response is -0.853% (inactive).

In the case of `Cc1ccc(-c2csc(N(Cc3ccco3)C(=O)c3cccs3)n2)cc1`, the max response is 16.7% (active).

Consider `C/C(=N\c1nc2ccccc2n1C)c1cc(Cl)ccc1O`, for which the max response was -3.14% (inactive).

As for `CCCC(=O)Nc1cccc(-c2cn3ccsc3n2)c1`, the max response is 27.2% (active).

As for `Cc1cccc(NC(=O)c2ccc3nsnc3c2)c1C`, the max response is 10.4% (active).

As for `Cc1cnc(C(=O)OCC(=O)N2CCc3ccccc32)cn1`, the max response was 9.5% (inactive).

For the compound `O=C(NC1CCCCCC1)c1cccnc1Sc1ccc(Cl)cc1`, the max response was -2.31% (inactive).

Turning to `COc1ccc(C2=NN(C(=O)c3cccnc3)C(c3ccccc3)C2)cc1` (stereo not given), the max response was -5.54% (inactive).

Turning to `CCCOC(=O)Nc1ccccc1C(N)=O`, the max response is -2.21% (inactive).

On to `O=c1c2ccccc2nc(-c2ccco2)n1-c1ccc(Br)cn1`, for which the max response was -3.55% (inactive).

With `Cc1cc(C(F)F)n2nc(C(=O)Nc3ccc(S(=O)(=O)NC45CC6CC(CC(C6)C4)C5)cc3)nc2n1`, the max response is -6.02% (inactive).

As for `COc1ccc(C)cc1NC(=O)c1ccc(-c2ccc(C(C)=O)cc2)o1`, the max response is 16% (inactive).

On to `CC(=O)Nc1ccc(NC(=S)NC(=O)/C=C/c2ccccc2)cc1`, for which the max response was 4.54% (inactive).

Turning to `CN(C(=O)C1CCN(c2ncnc3c2nc2n3CCCCC2)CC1)C1CCCCC1`, the max response was -1.8% (inactive).

Regarding `CCCCC[C@H]1CN(C2CCCCC2)C(=O)[C@@H]1CC(=O)NCc1ccc(OC)cc1`, the max response is -1.9% (inactive).

On to `COc1ccc2oc(=O)c(C(=O)NCc3ccccn3)cc2c1`, for which the max response was 30.2% (active).

Take `COc1ccc(C)cc1S(=O)(=O)N1CCN(S(=O)(=O)c2cc(C(=O)O)ccc2C)CC1`: the max response is 1.26% (inactive).

Consider `COc1ccc(-c2ocnc2C(=O)Nc2ccc3c(c2)CCC3)cc1`, for which the max response was -4.1% (inactive).

Regarding `O=S(=O)(NC1CCCCC1N1CCN(c2ccccc2F)CC1)c1ccccc1` (stereo not given), the max response is 7.38% (inactive).

Regarding `O=Cc1c(Nc2ccccc2Cl)nc2ccccn2c1=O`, the max response is -2.35% (inactive).

In the case of `C/C(=N/NC(=O)c1ccc(Br)o1)c1ccc(C)o1`, the max response is 78.1% (active).

For the compound `O=P(O)(CN1CCCCCC1)C1Cc2ccccc2C1`, the max response was -0.763% (inactive).

On to `CC1CCc2c(nc3ncnn3c2Nc2ccc(OC(F)(F)F)cc2)C1` (stereo not given), for which the max response was 0.841% (inactive).

As to `O=C(COc1ccc(Cl)cc1)Nc1ccc2oc(=O)ccc2c1`, the max response is -3.63% (inactive).

With `COC(=O)c1ccc2c(C(C)(C)O)c(C(C)(C)O)[nH]c2c1`, the max response is 14.2% (active).

Regarding `Cc1cc(C)nc(NC(=O)C(C)N2C(=O)c3ccccc3C2=O)n1` (stereo not given), the max response is -0.537% (inactive).

With `O=C(O)C1CCCN1C1=NS(=O)(=O)c2ccccc21` (stereo not given), the max response was -4.57% (inactive).

With `Cc1nc(-c2ccc(NC(=O)c3cccs3)cc2)cs1`, the max response is 23.7% (active).

Take `CCOC(=O)c1c(NC(=O)Cn2nc(C(F)(F)F)cc2C)sc2c1CCC2`: the max response was 4.3% (inactive).

On to `CCCn1c(C)cc(/C=C(\C#N)C(=O)OCC(=O)Nc2cc(OC)c(OC)c(OC)c2)c1C`, for which the max response was 31.9% (active).

`CC1CCN(C(=O)/C(=C\c2ccccc2)NC(=O)c2ccccc2)CC1`: the max response was -1.41% (inactive).

`O=C(N/C(=C\c1ccc(F)cc1)C(=O)N1CCCCCC1)c1ccccc1`: the max response is -2.25% (inactive).

`CC(C)(C)C(=O)CN1C2=NCCN2c2ccccc21`: the max response is -2.32% (inactive).

As to `O=C(N/N=C/c1cccc(Br)c1)c1ccc(N2CCCC2=O)cc1`, the max response was -5.81% (inactive).

Take `O=C(Nc1ccccc1)N1CCN(Cc2ccccc2)CC1`: the max response was 21% (active).

On to `CS(=O)(=O)c1ccc2nnn(OCC(=O)Nc3cccc(C#N)c3)c2c1`, for which the max response is -3.01% (inactive).

Regarding `CC(=O)c1cc(-c2ccccc2)n(CCC(=O)NC2CCCCCC2)c1C`, the max response is -2.48% (inactive).

Regarding `CN1C(=O)/C(=N/OC(=O)c2ccccc2Br)c2ccccc21`, the max response was 3.18% (inactive).

`COc1ccc(CN(C)C(=O)CC(c2ccccc2)c2ccccc2)cc1`: the max response is -2.05% (inactive).

Turning to `CCn1c2ccccc2c2cc(NC(=O)CNC)ccc21`, the max response was -0.552% (inactive).

On to `COc1ccc2oc(C(=O)NCC(Cc3ccccc3)N(C)C)c(C)c2c1` (stereo not given), for which the max response is 12% (active).

For the compound `O=C(Nc1ccc(F)cc1)N1CCN(c2ccc(F)cc2)CC1`, the max response was 1.7% (inactive).

As to `CN(C)CCSc1nc(N)c2c3c(sc2n1)COC(C)(C)C3`, the max response is -2.73% (inactive).

On to `CCC(=O)Nc1ccc(C(=O)Nc2ccc3c(c2)C(=O)N(CC2CCCO2)C3=O)cc1` (stereo not given), for which the max response was -2.89% (inactive).

With `CCN(CC)CCCNC(=O)c1cc(-c2cccc(Cl)c2)on1`, the max response was 0.892% (inactive).

On to `CCCCCCn1cc(C(=O)O)c(=O)c2cc(F)c(N3CCCCC3)cc21`, for which the max response is -0.584% (inactive).

On to `C[C@H](C(=O)CC(=O)OC(C)(C)C)[C@H](O)c1ccc(C(F)(F)F)cc1`, for which the max response was 1.49% (inactive).

For `Cc1ccc(S(=O)(=O)N[C@@H](Cc2ccccc2)C(=O)N2CCC(C(=O)N[C@H](C(=O)O)C(C)O)CC2)cc1` (stereo not given in full), the max response was -0.605% (inactive).

Take `O=C(CN1CCN(c2ccccc2F)CC1)c1ccc2c(c1)OCO2`: the max response was 16.8% (active).

On to `O=C(NCc1cc(C(F)(F)F)cc(C(F)(F)F)c1)C1CC(c2cccc(F)c2)=NO1` (stereo not given), for which the max response was -1.65% (inactive).

As for `COc1cccc(NC(=S)NCc2ccco2)c1`, the max response is 18.2% (active).

As to `C/C=C/C(=O)OCc1csc(CC(=O)Nc2ccccc2C)n1`, the max response was 7.73% (inactive).

On to `COc1ccc(C(=O)NCc2cn3ccccc3n2)cc1`, for which the max response was -1.44% (inactive).

For the compound `O=C(CSc1nnc(-c2ccncc2)o1)NCc1ccc(Cl)cc1`, the max response is -4.87% (inactive).

In the case of `Oc1ccc2nc(Cc3ccccc3)[nH]c2c1`, the max response was 20.5% (active).

In the case of `O=C(O)CCCN1C(=O)C2C3c4ccccc4C(c4ccccc43)[C@@H]2C1=O` (stereo not given in full), the max response is -1.2% (inactive).

As to `N#CC1(NC(=O)COC(=O)CCN=C2NS(=O)(=O)c3ccccc32)CCCCC1`, the max response is -3.22% (inactive).

Turning to `COC(=O)CN1C(=O)[C@H]2[C@@H](C3CC3)N3C(=O)CN(Cc4ccc(-c5ccccc5)cc4)C(=O)[C@@]3(Cc3ccccc3)[C@H]2C1=O`, the max response was -3.99% (inactive).

For the compound `N/C(=N\OC(=O)CCc1ccccc1)c1ccc(Cl)cc1`, the max response is 24.7% (active).

Regarding `O=C(COc1ccc(Cl)cc1)Nc1ccccc1CO`, the max response was 19.6% (active).

In the case of `COc1ccc(O)c(C(=O)c2cnc3onc(C(C)C)c3c2)c1`, the max response is 26.6% (active).

For `Cc1ccc(-c2csc(-c3cc(C)on3)n2)cc1`, the max response is 17% (active).

For `CC[C@@H]1Cc2cc(O)ccc2C2=C1c1ccc(O)cc1C[C@H]2CC`, the max response is -6.86% (inactive).

As for `COCCNC(=O)CCCN1C(=O)c2ccccc2Sc2ncccc21`, the max response is 5.87% (inactive).

For the compound `CCOc1ccc(NC(=S)NC(=O)/C=C/c2ccc(OC)cc2)c([N+](=O)[O-])c1`, the max response is 9.22% (inactive).

`CCNS(=O)(=O)c1ccc(NC(=O)c2cncc(Br)c2)cc1`: the max response is -2.2% (inactive).

As to `Cc1ccc(-n2c(SCC(=O)N/N=C/C=C/c3ccccc3[N+](=O)[O-])nc3ccccc3c2=O)cc1`, the max response is -7.24% (inactive).

In the case of `CCN(CC)S(=O)(=O)c1ccc(N2CCOCC2)c(NC(=O)C2COc3ccccc3O2)c1` (stereo not given), the max response was 4.39% (inactive).

As to `CC(=O)C1=C(O)C(=O)N(c2ccc(S(N)(=O)=O)cc2)C1c1ccccc1F` (stereo not given), the max response is -0.999% (inactive).

On to `CCN1C(=NCCc2cccnc2)N[C@@H](c2ccccc2)[C@H](C(=O)OC)[C@H]1C`, for which the max response was 3.2% (inactive) and 1.95% (inactive).

Regarding `COC(=O)c1c(C)[nH]c(C(=O)NCCc2ccc(S(N)(=O)=O)cc2)c1C`, the max response was -10.2% (inactive).

Turning to `O=C(CCc1ccccc1)NCc1cccnc1`, the max response is 1.47% (inactive).

`CC(CCn1cccn1)NC(=O)CCc1nnc(CCc2ccccc2)o1` (stereo not given): the max response was 5.1% (inactive).

Turning to `CCOC(=O)c1sc(-c2cccc([N+](=O)[O-])c2)cc1N`, the max response was 19% (active).

Turning to `COc1ccc(N2CCN(S(=O)(=O)c3ccc4c(c3)NC(=O)C(C)C(=O)N4)CC2)cc1` (stereo not given), the max response is -1.38% (inactive).

Consider `O=C(Nc1nc2c(F)cc(F)cc2s1)C1COc2ccccc2O1` (stereo not given), for which the max response was 24.7% (active).

As for `COCCOC(=O)c1[nH]c2c(c1C)C(=O)CC(c1ccc(OC)cc1)C2` (stereo not given), the max response was 7.29% (inactive).

For the compound `CCCc1c(C(=O)O)cnn1-c1ccc(Cl)cc1`, the max response was -0.801% (inactive).

As for `COc1cc(/C=N/Nc2ccc(C)cc2)cc(Br)c1O`, the max response is 7.52% (inactive).

As for `COc1c(C(C)C)oc2cc3oc(=O)ccc3cc12`, the max response was 60.5% (active).

`O=C(O)c1ccc2c(=O)n3c(nc2c1)/C(=C/c1ccc(OC(F)F)cc1OC(F)F)CC3`: the max response was 1.3% (inactive).

`CCCn1cc(S(=O)(=O)c2ccc(C)cc2)c(=O)c2cc(OCC)ccc21`: the max response was -2.9% (inactive).

As to `Cc1ccc(CC2CC(=O)N(c3cc(C)ccc3C)C2=O)cc1` (stereo not given), the max response is -1.67% (inactive).

On to `COc1ccc(C2(CNC(=O)C(c3ccccc3)c3ccccc3)CCOCC2)cc1OC`, for which the max response is 4.44% (inactive).

As to `Cc1cc(/C=C2/SC(=O)N(CC(=O)N3CCCC3)C2=O)ccc1N1CCOCC1`, the max response is 12.3% (inactive).

As to `COc1cc(CCC(=O)N2CCN(c3ccccc3Cl)CC2)cc(OC)c1OC`, the max response was -5.65% (inactive).

On to `Cc1ccc(-n2c(SCC(=O)Nc3ccc4c(c3)OCO4)nnc2-c2ccccn2)cc1`, for which the max response is -4.03% (inactive).
